BJeLR viability: kills HRASV12-expressing BJeLR cells | AID 1554 | actives 0.17% (n = 300,000) | BJeLR (HRASV12) viability, CellTiter-Glo ATP luminescence, 48 h | inhibition, % (test concentration not listed); in the data active means inhibition above about 50%
PrP UTR inh: suppresses PrP 5' UTR mRNA reporter expression; cell-based PrP 5' UTR mRNA reporter, plate reader; inhibition, % (test concentration not listed); actives 0.35% (n = 340,000); AID 488862; in the data active means inhibition above about 52%; further: 0 = median of the neutral control wells
PrPC TRFRET: inhibitors of human cell surface prion protein PrPC; inhibition, % at 13.8 µM; TR-FRET read-out; AID 720596; actives 0.43% (n = 370,000); P04156; in the data active means inhibition above about 24%; further: 0% = median of the test wells and 100% = reference compound wells
FBA Mtb inh: inhibits M. tuberculosis FBA enzyme; P9WQA3; AID 588726; purified M. tuberculosis FBA, fluorescence read-out; inhibition, % at 1 µM; actives 2.3% (n = 360,000); in the data active means inhibition above about 27%;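 further: 0% = vehicle and 100% = reference inhibitor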
Target sequence (P9WQA3 whole entry, looked up): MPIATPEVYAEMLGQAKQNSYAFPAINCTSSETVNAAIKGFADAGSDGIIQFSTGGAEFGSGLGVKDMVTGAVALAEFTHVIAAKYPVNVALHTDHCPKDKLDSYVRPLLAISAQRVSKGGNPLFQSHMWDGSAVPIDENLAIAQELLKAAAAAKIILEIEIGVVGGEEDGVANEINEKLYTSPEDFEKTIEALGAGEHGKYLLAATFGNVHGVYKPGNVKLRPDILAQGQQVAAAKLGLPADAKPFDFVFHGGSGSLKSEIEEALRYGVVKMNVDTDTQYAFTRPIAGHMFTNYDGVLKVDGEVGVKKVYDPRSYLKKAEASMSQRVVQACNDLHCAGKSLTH
PfHsp40 yeast: compounds rescuing yeast from Plasmodium falciparum HSP40 toxicity | S. cerevisiae expressing PfHsp40, growth rescue, ATP luminescence | growth rescue, % at 12.5 µM | actives 0.68% (n = 340,000) | AID 504582; in the data active means growth rescue above about 28%, passing the limit was not always enough;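 further: yeast W303a lacking pdr1 and pdr3 grown in galactose medium; growth measured after three days at 30 °C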
GDH-TPI inh: inhibits GDH-TPI coupling enzymes, artifact for Mtb FBA screen; inhibition, % at 4.8 µM; actives 1.2% (n = 360,000); GDH-TPI coupled enzyme counterscreen, NADH absorbance; in the data active means inhibition above about 30%;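 further: 0% = DMSO wells and 100% = wells lacking the enzyme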
* hit, by the source's call. An excerpt weighted towards active compounds, which were near 4.5% of everything screened.

Screening COc1ccccc1OCc1nc(C#N)c(N2CCC(C(N)=O)CC2)o1 returned BJeLR viability 4, PrP UTR inh -10, PrPC TRFRET 4, FBA Mtb inh 1, PfHsp40 yeast -1 and GDH-TPI inh 0.
`CCOc1ccc(-n2c(SCC(=O)Nc3cccc4ccccc34)nnc2-c2ccncc2)cc1` gave PrPC TRFRET -4.
Screening O=C(c1ccc2ccccc2c1)C1CCCN(C(=O)c2cccnc2)C1 (stereo unspecified) returned BJeLR viability -5, PrP UTR inh -7, PrPC TRFRET -5, FBA Mtb inh 7, PfHsp40 yeast 0 and GDH-TPI inh 3.
For CN(C)c1ccc2cc(S(=O)(=O)O)cc(O)c2c1 the results were PrP UTR inh 3, PrPC TRFRET -25, FBA Mtb inh 169*, PfHsp40 yeast 3 and GDH-TPI inh 15.
For O=C1NC(=O)/C(=C/c2cccc(O)c2)N1 the results were BJeLR viability 8, PrP UTR inh -23, PrPC TRFRET -12, FBA Mtb inh -2, PfHsp40 yeast -1 and GDH-TPI inh 7.
`COc1ccc(CCN(C)C(=O)c2cc(-c3ccc(C)cc3)nc3ccccc23)cc1OC` gave BJeLR viability -2, PrP UTR inh -15, PrPC TRFRET -4, FBA Mtb inh 5, PfHsp40 yeast -2 and GDH-TPI inh 18.
`COC(=O)[C@]12C[C@H](CC(=O)N3CCOCC3)C(=O)N(Cc3ccc4c(c3)OCO4)C1=C[C@H](C(C)C)O[C@@H]2C1CC1` gave PrPC TRFRET -5.
For O=C([C@@H]1C[C@H]1c1ccccc1)N1CC[C@H]2[C@H](CCCN2Cc2ccccc2)C1 the results were PrPC TRFRET -8.
`CC1(C)Cc2ccccc2-c2nc(NCCCO)n(-c3ccccc3)c(=O)c21` gave BJeLR viability 14, PrP UTR inh -10, PrPC TRFRET 1, FBA Mtb inh 198*, PfHsp40 yeast 1 and GDH-TPI inh 6.
`CCCCNC(=O)c1nc(-c2ccc(C(F)(F)F)cc2)oc1-c1ccccc1` gave PrPC TRFRET 1.
Screening COC(=O)[C@]12C[C@H](CC(=O)N3CCC(c4ccccc4)CC3)C(=O)N(Cc3ccco3)C1=C[C@H](C1CCCC1)O[C@@H]2C returned PrPC TRFRET 5.
Screening COC(=O)C1CSC(C(=O)OC)N1C(=O)Nc1ccc(Cl)cc1 (stereo unspecified) returned BJeLR viability 7, PrP UTR inh -10, PrPC TRFRET 1, FBA Mtb inh 103*, PfHsp40 yeast -1 and GDH-TPI inh 10.
For O=c1c2c(-c3ccc(Cl)cc3)csc2ncn1/N=C/c1cccc([N+](=O)[O-])c1O the results were BJeLR viability 0, PrP UTR inh -12, PrPC TRFRET -1, FBA Mtb inh -11, PfHsp40 yeast 280* and GDH-TPI inh 0.
Screening COc1ccc(/C=C2\CCn3c2nc2cc(C(=O)O)ccc2c3=O)cc1O returned BJeLR viability 2, PrP UTR inh -18, PrPC TRFRET -37, FBA Mtb inh -4, PfHsp40 yeast 1 and GDH-TPI inh 51*.
`O=[N+]([O-])c1c(Nc2ccccn2)cc(Cl)c2nonc12` gave BJeLR viability 112*, PrP UTR inh -17, PrPC TRFRET -8, FBA Mtb inh -5, PfHsp40 yeast 1 and GDH-TPI inh 8.
Screening O=C(O)c1cc(-c2ccc(Cl)s2)nc2ccccc12 returned BJeLR viability 9, PrP UTR inh -25, PrPC TRFRET 11, FBA Mtb inh 159*, PfHsp40 yeast 0 and GDH-TPI inh 8.
Screening COC(=O)c1ccc(C2NC(=S)N(c3ccccc3)C(C)=C2C(=O)Nc2ccccc2OC)cc1 (stereo unspecified) returned BJeLR viability 0, PrP UTR inh 0, PrPC TRFRET 4, FBA Mtb inh active, PfHsp40 yeast -1 and GDH-TPI inh 8.
`COCCn1c(-c2ccc(NC(C)=O)cc2)nc2c1c(=O)[nH]c(=O)n2CC(C)C` gave BJeLR viability 8, PrP UTR inh -14, PrPC TRFRET 2, FBA Mtb inh 126*, PfHsp40 yeast -1 and GDH-TPI inh 1.
For c1ccc2c(c1)ncc1cccn12 the results were BJeLR viability -4, PrP UTR inh -16, PrPC TRFRET -1, FBA Mtb inh active, PfHsp40 yeast -1 and GDH-TPI inh 17.
Cc1c(C(=O)O)cccc1-c1ccc(/C=N/Nc2ccc(Br)cc2)o1 was read as BJeLR viability 4, PrP UTR inh -31, PrPC TRFRET 13, FBA Mtb inh 11, PfHsp40 yeast 355* and GDH-TPI inh 22.
`COC(=O)[C@H]1C[C@@]2(C)c3ccccc3N(S(=O)(=O)c3ccccc3)[C@H]2N1` gave PrPC TRFRET 4.
O=C(NNS(=O)(=O)c1ccc(F)cc1)c1ccccc1 was read as BJeLR viability -9, PrP UTR inh -25, PrPC TRFRET -6, FBA Mtb inh 147*, PfHsp40 yeast 1 and GDH-TPI inh 10.
Screening O=C(O)c1cccc(N/N=C/c2cc(Br)cc(Br)c2O)c1 returned BJeLR viability -2, PrP UTR inh -17, PrPC TRFRET 3, FBA Mtb inh 0, PfHsp40 yeast -1 and GDH-TPI inh 12.
For Cn1c(C(=O)N2CCOCC2)cc2c(=O)n3ccccc3nc21 the results were BJeLR viability -4, PrP UTR inh -22, PrPC TRFRET -8, FBA Mtb inh active, PfHsp40 yeast -2 and GDH-TPI inh 26.
For Cc1cc(-c2ccccc2)c2c3c(cn2n1)c(=O)n(C)c(=O)n3C the results were BJeLR viability 0, PrP UTR inh -11, PrPC TRFRET 2, FBA Mtb inh 1, PfHsp40 yeast 0 and GDH-TPI inh 3.
Screening c1ccc(OC2CCCCC2N2CCOCC2)cc1 (stereo unspecified) returned PrPC TRFRET -6, FBA Mtb inh -1 and GDH-TPI inh -2.
O=C1OCCN1C(=O)[C@H]1[C@H](c2ccccc2)C(c2cccc(Cl)c2)=NN1c1ccc(Br)cc1 was read as PrP UTR inh 6, PrPC TRFRET 1, FBA Mtb inh 54*, PfHsp40 yeast -1 and GDH-TPI inh 8.
For Cc1ccc(/C=C/c2nnc(-c3cccs3)o2)cc1 the results were BJeLR viability 10, PrP UTR inh -119, PrPC TRFRET 2, FBA Mtb inh 10, PfHsp40 yeast 0 and GDH-TPI inh 30.
Screening O=C(NNC(=S)Nc1ccccc1)c1cc(-c2cccnc2)nc2ccccc12 returned BJeLR viability -9, PrP UTR inh 1, PrPC TRFRET -4, FBA Mtb inh -4, PfHsp40 yeast 17 and GDH-TPI inh 11.
Screening NS(=O)(=O)c1ccc(-c2ccc(/C=N/Nc3ccc(C(=O)O)cc3)o2)cc1 returned BJeLR viability 12, PrP UTR inh -15, PrPC TRFRET -21, FBA Mtb inh -2, PfHsp40 yeast 1 and GDH-TPI inh 34*.

Screening results deposited in PubChem BioAssay by several laboratories.
